# According to paper PMC7862700, “An all-to-all approach to the identification of sequence-specific readers for epigenetic DNA modifications on cytosine”:
# How the values were obtained:
# Test in all cases: DAPPL (digital affinity profiling via proximity ligation, sequencing); 10 mM Tris-HCl pH 7.5, 50 mM NaCl, 1 mM DTT, 4% glycerol, room temperature, 30 min; GST-TFs on glutathione beads, 16-mer random dsDNA library, 0.1% formaldehyde crosslink after washing; high values mean tight binding
# Settings in all cases: protein: recombinant; tags: N-terminal GST; dsDNA, one strand shown
# FLI1 = target: T1, FLI1 (Homo sapiens, UniProt Q01543 1-452)
# T1 sequence: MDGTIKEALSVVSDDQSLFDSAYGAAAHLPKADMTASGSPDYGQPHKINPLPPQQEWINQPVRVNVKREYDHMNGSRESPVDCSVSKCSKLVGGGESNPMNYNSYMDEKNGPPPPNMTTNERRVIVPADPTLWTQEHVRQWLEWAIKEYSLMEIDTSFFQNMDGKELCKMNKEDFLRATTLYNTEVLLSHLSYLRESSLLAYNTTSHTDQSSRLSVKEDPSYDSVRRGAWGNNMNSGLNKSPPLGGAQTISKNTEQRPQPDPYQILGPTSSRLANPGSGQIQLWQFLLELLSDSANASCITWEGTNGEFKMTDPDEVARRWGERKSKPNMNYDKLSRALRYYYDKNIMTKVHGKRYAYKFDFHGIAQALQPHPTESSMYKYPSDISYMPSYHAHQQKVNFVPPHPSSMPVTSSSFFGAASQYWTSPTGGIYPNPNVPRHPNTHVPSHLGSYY
# In short: (§1)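 In yeast, human transcription factors were expressed with a GST fusion, then pulled down on glutathione beads and given DNA barcodes. Pooled with a tag-only sample, they were exposed to 200 nmole of a 16-mer random double-stranded DNA library (Tris/NaCl/DTT/glycerol buffer, room temperature, 30 min), washed, crosslinked with 0.1% formaldehyde, proximity-ligated using BsaI/T4 ligase for 1 h at 37 °C, PCR-amplified and read on an Illumina NextSeq500. Each hexamer's frequency of reads for a factor, divided by the matching frequency for the tag-only sample, gives the binding signal.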
# ELK1 = target: T2, ELK1 (Homo sapiens, UniProt P19419 1-428)
# T2 sequence: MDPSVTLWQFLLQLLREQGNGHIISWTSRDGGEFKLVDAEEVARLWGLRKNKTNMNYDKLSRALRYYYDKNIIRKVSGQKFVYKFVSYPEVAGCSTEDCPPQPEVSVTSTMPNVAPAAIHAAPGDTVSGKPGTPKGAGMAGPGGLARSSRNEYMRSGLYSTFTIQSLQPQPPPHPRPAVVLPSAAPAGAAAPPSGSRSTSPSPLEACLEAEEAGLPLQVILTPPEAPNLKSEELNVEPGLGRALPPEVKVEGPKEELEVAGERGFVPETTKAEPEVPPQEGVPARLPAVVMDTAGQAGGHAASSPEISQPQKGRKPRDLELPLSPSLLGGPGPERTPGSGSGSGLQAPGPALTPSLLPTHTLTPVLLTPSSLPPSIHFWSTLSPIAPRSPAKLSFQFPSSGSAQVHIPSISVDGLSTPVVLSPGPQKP
# In short: as §1
# GABPA = target: T3, GABPA (Homo sapiens, UniProt Q06546 1-454)
# T3 sequence: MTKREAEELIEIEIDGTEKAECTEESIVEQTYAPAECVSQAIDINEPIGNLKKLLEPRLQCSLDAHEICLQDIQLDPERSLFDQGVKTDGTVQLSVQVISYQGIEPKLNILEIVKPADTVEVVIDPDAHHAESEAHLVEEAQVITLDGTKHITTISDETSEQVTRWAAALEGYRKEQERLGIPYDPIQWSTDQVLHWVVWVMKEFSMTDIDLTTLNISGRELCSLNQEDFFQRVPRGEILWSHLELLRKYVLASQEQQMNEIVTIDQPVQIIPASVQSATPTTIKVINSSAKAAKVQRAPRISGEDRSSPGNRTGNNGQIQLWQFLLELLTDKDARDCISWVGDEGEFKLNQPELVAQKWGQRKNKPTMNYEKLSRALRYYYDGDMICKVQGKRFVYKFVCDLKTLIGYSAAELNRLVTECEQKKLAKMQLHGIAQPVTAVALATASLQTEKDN
# In short: as §1
# ERG = target: T4, ERG (Homo sapiens, UniProt P11308 1-479)
# T4 sequence: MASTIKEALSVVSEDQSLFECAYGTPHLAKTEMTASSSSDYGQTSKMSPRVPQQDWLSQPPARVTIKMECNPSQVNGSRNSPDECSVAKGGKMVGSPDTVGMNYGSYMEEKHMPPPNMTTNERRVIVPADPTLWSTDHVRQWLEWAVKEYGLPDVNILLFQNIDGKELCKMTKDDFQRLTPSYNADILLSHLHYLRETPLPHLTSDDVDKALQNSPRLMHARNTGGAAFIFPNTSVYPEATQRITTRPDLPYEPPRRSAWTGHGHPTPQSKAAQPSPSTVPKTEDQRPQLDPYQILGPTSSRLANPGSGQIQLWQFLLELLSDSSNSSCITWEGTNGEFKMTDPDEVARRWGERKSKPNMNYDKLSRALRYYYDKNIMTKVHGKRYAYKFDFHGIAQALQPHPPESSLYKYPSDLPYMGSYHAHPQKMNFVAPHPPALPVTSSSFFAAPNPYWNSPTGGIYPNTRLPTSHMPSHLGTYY
# In short: as §1
# ELF1 = ELF1 (Homo sapiens, UniProt P32519 1-619)
# Sequence of ELF1 (P32519 whole entry): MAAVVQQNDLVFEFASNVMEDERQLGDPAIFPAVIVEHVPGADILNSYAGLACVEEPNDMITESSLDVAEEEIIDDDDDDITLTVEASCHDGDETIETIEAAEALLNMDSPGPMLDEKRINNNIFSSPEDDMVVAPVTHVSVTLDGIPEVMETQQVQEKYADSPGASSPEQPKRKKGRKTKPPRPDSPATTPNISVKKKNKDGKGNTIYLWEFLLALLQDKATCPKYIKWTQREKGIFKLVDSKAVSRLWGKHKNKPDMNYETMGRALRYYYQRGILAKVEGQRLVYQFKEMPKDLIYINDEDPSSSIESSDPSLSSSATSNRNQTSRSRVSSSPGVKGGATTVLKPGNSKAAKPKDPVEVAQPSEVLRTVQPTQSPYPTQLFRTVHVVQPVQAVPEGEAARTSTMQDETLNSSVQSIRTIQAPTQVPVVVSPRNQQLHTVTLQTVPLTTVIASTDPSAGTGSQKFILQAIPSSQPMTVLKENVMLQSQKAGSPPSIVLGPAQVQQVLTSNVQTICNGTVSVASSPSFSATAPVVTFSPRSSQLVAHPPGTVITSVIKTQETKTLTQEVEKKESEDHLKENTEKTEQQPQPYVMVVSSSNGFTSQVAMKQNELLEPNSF
# In short: as §1
# EHF = target: T5, EHF (Homo sapiens, UniProt Q9NZC4 1-300)
# T5 sequence: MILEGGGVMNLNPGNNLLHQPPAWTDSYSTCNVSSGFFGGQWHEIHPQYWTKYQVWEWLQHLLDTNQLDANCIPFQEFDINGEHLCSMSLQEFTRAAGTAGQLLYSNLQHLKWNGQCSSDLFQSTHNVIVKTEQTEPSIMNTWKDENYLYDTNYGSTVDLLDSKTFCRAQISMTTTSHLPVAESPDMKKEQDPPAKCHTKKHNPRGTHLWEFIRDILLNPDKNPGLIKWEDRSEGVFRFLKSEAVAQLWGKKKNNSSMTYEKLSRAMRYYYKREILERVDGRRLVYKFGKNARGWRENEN
# In short: as §1
# SPI1 = SPI1 (Homo sapiens, UniProt P17947 1-270)
# In short: as §1
# SPIB = SPIB (Homo sapiens, UniProt Q01892 1-262)
# Sequence of SPIB (Q01892 whole entry): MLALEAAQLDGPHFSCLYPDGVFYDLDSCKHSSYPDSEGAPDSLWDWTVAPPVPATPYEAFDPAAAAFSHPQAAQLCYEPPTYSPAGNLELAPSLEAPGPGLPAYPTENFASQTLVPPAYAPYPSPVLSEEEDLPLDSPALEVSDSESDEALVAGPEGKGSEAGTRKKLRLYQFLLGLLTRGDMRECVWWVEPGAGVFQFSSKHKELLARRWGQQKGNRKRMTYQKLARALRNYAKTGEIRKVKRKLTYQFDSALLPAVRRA
# In short: as §1
# ELK3 = target: T6, ELK3 (Homo sapiens, UniProt P41970 1-407)
# T6 sequence: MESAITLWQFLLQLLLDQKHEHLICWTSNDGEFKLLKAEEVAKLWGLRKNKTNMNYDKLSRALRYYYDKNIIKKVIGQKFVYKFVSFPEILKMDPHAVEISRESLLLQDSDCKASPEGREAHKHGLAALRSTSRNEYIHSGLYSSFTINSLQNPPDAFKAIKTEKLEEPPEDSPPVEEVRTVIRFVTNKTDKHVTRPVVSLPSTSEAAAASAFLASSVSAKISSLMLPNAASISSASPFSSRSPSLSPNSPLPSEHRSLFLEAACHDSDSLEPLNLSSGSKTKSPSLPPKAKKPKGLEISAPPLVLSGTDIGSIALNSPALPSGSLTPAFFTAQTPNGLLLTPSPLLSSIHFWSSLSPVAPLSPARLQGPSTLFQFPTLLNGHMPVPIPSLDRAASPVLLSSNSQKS
# In short: as §1
sequence,measurement,setting,value
GGTTTC,binding signal,FLI1,"1.53 fold enrichment (6-mer frequency, TF over GST control)"
same,binding signal,ELK1,"1.39 fold enrichment (6-mer frequency, TF over GST control)"
same,binding signal,GABPA,"1.54 fold enrichment (6-mer frequency, TF over GST control)"
same,binding signal,ERG,"1.6 fold enrichment (6-mer frequency, TF over GST control)"
same,binding signal,ELF1,"1.54 fold enrichment (6-mer frequency, TF over GST control)"
same,binding signal,EHF,"1.51 fold enrichment (6-mer frequency, TF over GST control)"
same,binding signal,SPI1,"1.6 fold enrichment (6-mer frequency, TF over GST control)"
same,binding signal,SPIB,"1.52 fold enrichment (6-mer frequency, TF over GST control)"
same,binding signal,ELK3,"1.62 fold enrichment (6-mer frequency, TF over GST control)"
